# Source: PubChem BioAssay (National Center for Advancing Translational Sciences (NCATS))
# A selection: hits, their analogues and other compounds. The true share with any hit is near 10%.
# KinaseGlo FLuc: blocks Kinase-Glo luciferase, a counter-screen artifact | Kinase-Glo luciferase, ATP luminescence, 8 min | Potency, µM (doses to about 38.3 µM), for the others: at the highest dose activity change, negative = inhibition, usual class: inhibitors | Q27757 | actives 0.28% (n = 200,000) | AID 1379; active = well fitted inhibition curve with a large enough effect; inconclusive = small, poorly fitted or top-dose-only effect; also: potency is read from the fitted curve at half-maximal effect; nearly all actives have a fitted effect of over 60% in size
#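 Kinase-Glo luciferase light output from ATP and luciferin was measured with 10 uM ATP, within the enzyme's linear range. Buffer: 50 mM imidazole pH 7.2, 50 mM KCl, 7 mM MgCl2, 0.01% Tween 20, 0.05% BSA; luminescence read after 8 min at ambient temperature.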
# HPGD block: inhibitors of human 15-hydroxyprostaglandin dehydrogenase (HPGD) | purified HPGD, NADH fluorescence kinetic, PGE2 substrate | AID 894 | Potency, µM, inactives show at the top dose activity change, negative = inhibition, actives largely listed as inhibitors | P15428 | actives 4.3% (n = 150,000); also: potency is read from the fitted curve at half-maximal effect
#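 20 nM HPGD preincubated 15 min at room temperature with compound in 50 mM Tris-HCl pH 8, 0.01% Tween 20. Started with 1 mM NAD+ and 30 uM prostaglandin E2; NADH fluorescence (360/450 nm) read 5 times over 30-s intervals, last minus first.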
# Lamin A splicing: LMNA splicing modulation; HeLa LMNA splicing GFP/RFP minigene ratio, 48 h; Potency, µM (doses to about 46.1 µM), for inactives: top-dose ratio change, negative = inhibition, most hits filed as inhibitors; actives 0.01% (n = 200,000); active = well fitted inhibition curve with a large enough effect in the signal ratio, with a control signal flat, not every such curve was filed as active; inconclusive = small, poorly fitted or top-dose-only effect, or effect the other way, or a change in a side signal; the % refers to the signal ratio; also: potency is read from the fitted curve at half-maximal effect
#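 S3 HeLa stable clones carrying a lamin A-EGFP splicing minigene plus DsRed2 were seeded at 600 cells/well in Opti-MEM with 2% FBS, pin-dosed and incubated 48 h at 37°C. Acumen cytometry (488 nm) gave the GFP/RFP total-intensity ratio.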
# ALDH1A1 inh: ALDH1A1 (human) enzyme inhibition; P00352; Purified ALDH1A1, NADH fluorescence, propionaldehyde substrate; Potency, µM (top dose mostly 75.3 µM), inactives show at the top dose activity, negative = inhibition, usual class: inhibitors; actives 7.3% (n = 220,000); AID 1030;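 also: potency is read from the fitted curve at half-maximal effect; plate controls were no enzyme wells and a reference inhibitor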
# Target sequence (P00352 whole entry, looked up): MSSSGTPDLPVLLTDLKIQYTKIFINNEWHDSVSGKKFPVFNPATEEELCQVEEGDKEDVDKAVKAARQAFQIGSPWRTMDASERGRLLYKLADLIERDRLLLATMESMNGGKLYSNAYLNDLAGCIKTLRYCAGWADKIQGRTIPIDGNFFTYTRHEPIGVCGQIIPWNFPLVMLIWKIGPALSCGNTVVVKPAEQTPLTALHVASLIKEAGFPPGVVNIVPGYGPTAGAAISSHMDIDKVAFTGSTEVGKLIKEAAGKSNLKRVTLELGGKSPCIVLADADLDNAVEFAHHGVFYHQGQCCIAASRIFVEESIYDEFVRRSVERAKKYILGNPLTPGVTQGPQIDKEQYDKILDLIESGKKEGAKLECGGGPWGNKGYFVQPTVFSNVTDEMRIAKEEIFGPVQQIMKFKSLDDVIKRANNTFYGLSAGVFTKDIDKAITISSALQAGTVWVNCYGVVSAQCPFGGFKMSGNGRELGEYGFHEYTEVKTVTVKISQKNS
# IMPase cell inh: membrane-permeable compound that blocks inositol monophosphatase. P97697. CHO-M1 cells, IP1 accumulation, HTRF TR-FRET ratio. inhibition (IP1 accumulation), % at 46.1 µM. 120,000 tested, under 10 active; active = well fitted curve in the direction sought with a large enough effect in the signal ratio, not every such curve was filed as active; inconclusive = small, poorly fitted or top-dose-only effect, or a change in a side signal; inactive = no such curve, though single readings can be large or run the other way; the % refers to the signal ratio;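 also: cells stimulated with carbachol in lithium chloride buffer; plate controls were DMSO basal wells for no effect and reference inhibitor wells for full effect; higher means more IMPase inhibition seen as more IP1 and lower FRET ratio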
# Target sequence (P97697 whole entry, looked up): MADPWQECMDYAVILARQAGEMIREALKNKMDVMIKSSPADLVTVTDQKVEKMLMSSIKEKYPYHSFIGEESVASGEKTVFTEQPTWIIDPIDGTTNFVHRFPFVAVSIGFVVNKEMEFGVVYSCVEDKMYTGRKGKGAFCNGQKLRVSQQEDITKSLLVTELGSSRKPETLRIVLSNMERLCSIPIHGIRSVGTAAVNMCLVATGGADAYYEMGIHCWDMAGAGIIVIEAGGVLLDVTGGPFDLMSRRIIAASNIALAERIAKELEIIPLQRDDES
#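 The IP-One HTRF competitive assay in carbachol-stimulated CHO-M1 cells quantifies cellular IP1. Compounds spanned up to 46 uM final, and activity is expressed as AC50 from concentration-response fits of the ratio and donor data.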
# PNC inhibitor: blocks assembly of the perinucleolar compartment. AID 2417. PC3M PTB-GFP, PNC prevalence imaging, 16 h; stronger effect = lower value. actives 3.1% (n = 140,000). activity change (PNC), negative = inhibition, % at 10 µM;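 active = readout at or below -70, meaning at least 70% loss of cells showing the perinucleolar compartment, a nuclear body marking cancer cells; inconclusive = readout between -30 and a set limit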;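 also: plate controls were DMSO wells for no effect and camptothecin positive control wells for full effect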
#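 Compounds are pinned in duplicate onto adhered PC3M cells stably expressing GFP-tagged PTB and incubated 16 h at 37 C. Cells are then fixed, nuclei stained with Hoechst, and PNC-positive cells counted.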
# * = called active by the depositor; ? = inconclusive; . = no result given; [ ] = dose if it differs, or a comment. Unless noted, calls follow the shape of the dose curve; as a rule, active = well fitted inhibition curve with a large enough effect (not every such curve was filed as active); inconclusive = small, poorly fitted or top-dose-only effect, or another doubt; inactive = no such curve, though single readings can be large or run the other way. Unless noted, % is scaled to controls: 0 for no effect and ±100 for the full control effect.
SMILES,KinaseGlo FLuc,HPGD block,Lamin A splicing,ALDH1A1 inh,IMPase cell inh,PNC inhibitor
O=S(=O)(c1ccccc1)N1CCC2(CCN(c3cccc(-c4ccccc4)c3)CC2)CC1,-5%,?,.,?,.,.
O=C(NN=C1C2CC3CC1CC(Cl)(C3)C2)c1cccs1,-1%,.,.,3.2µM*,.,.
O=C(CCl)Nc1cc2[nH]c(=O)[nH]c2cc1Br,1%,.,?,2µM*,.,.
O=[N+]([O-])c1ccc(OC/C=C2\Oc3ccc([N+](=O)[O-])cc3C2N2CCOCC2)cc1 (centres undefined),4%,-7%,-13%,25µM*,10[1.84 µM],?
O=c1cc(-c2ccc(O)c(O)c2)oc2ccccc12,-9%,7.1µM*,.,25µM*,.,.
Cc1cc(NC(=O)c2c(-c3ccccc3Cl)noc2C)no1,-3%,-10%,-9%,6%,-1,47
CN1CCN(C(c2ccccn2)c2cc(Cl)c3cccnc3c2O)CC1 (centres undefined),0%,.,?,10µM*,.,.
Cc1ccc(C)c(N2CCN(C(=O)c3ccc4nc(-c5ccco5)c(-c5ccco5)nc4c3)CC2)c1,-2%,?,16%,?,3,76
CC(C)c1ccc(C2Sc3ccccc3NC3=C2C(=O)c2ccccc23)cc1 (centres undefined),.,.,.,.,1,.
Cc1ccc(S(=O)(=O)N(Cc2cc3ccccc3[nH]c2=O)c2cccc(C)c2)cc1,.,.,.,-15%,.,.
COc1cc2cc(C)c(SCC(=O)N3CCOCC3)nc2cc1OC,.,.,-1%,-7%,1,-13
CC(C)N(CC#CCC1(O)c2ccccc2-c2ccccc21)CCO,2%,-9%,-11%,20µM*,7,7
Cc1ccc(S(=O)(=O)N(CC(=O)O)c2cccc(Cl)c2)cc1,1%,-9%,.,10%,.,.
C=CCOC(=O)N[C@H](/C(C(=O)OC)=C(\C)NCc1ccccc1)c1cccc(F)c1,-5%,-19%,.,-2%,.,.
COc1ccc(NC(=O)CSc2nnc(Cc3cccn3C)n2-c2ccc(F)cc2)cc1,7%,2%,-12%,?,0,-16
Cc1c(C(Nc2ccccn2)c2ccccc2)c(=O)n(-c2ccccc2)n1C (centres undefined),2%,-11%,-5%,11%,1,-100*
COc1ccc(CCNC(=O)CSc2ccc3ccccc3c2)cc1OC,.,.,-12%,-2%,?,16
CCOc1cc(NC(=S)Nc2cccc(OC)c2)c(OCC)cc1NC(=O)c1ccc(C)cc1,-3%,-18%,11%,?,-9,14
Cc1c(C(=O)N2CCOCC2)sc(NC(=O)c2ccc3c(c2)OCO3)c1C#N,-1%,?,-3%,-7%,0,-27
CC(C)OCCCNc1ncnc2c1[nH]c1ccccc12,-3%,-28%,?,?,11,-97*
COc1ccccc1N1CCN(C(=O)c2cnn(-c3cccc(Cl)c3)c2C2CCN(C(=O)OC(C)(C)C)CC2)CC1,.,.,-26%[46 µM],.,.,.
O=C(CCCOc1ccc(Cl)cc1Cl)NCCCO,6%,-10%,1%,-1%,0,?
CC(=O)CSc1nc2cc3c(cc2cc1C#N)OCCO3,4.5µM*,.,?,?,.,.
N#CCCN(/N=C/c1cccnc1)C1=NS(=O)(=O)c2ccccc21,-1%,.,?,2µM*,.,.
COCCCNC(=O)C1CCN(Cc2cc3ccccc3n2Cc2cccc(C)c2)CC1,.,.,-16%[46 µM],.,.,.
SMILES,KinaseGlo FLuc,HPGD block,Lamin A splicing,ALDH1A1 inh,IMPase cell inh,PNC inhibitor
CCOC(=O)c1c(C)c(C(=O)Nc2ccc3c(c2)OCO3)c(C)n1C,-3%,-5%,-6%,?,3,-21
CC(NC(=O)CSc1n[nH]c(-c2ccccc2Cl)n1)c1nc2ccccc2[nH]1 (centres undefined),.,.,1%[46 µM],.,.,.
CC1(C)CC(=O)C2=C(C1)NCN(Cc1ccccc1)C2,-2%,-4%,10%,6%,-3,-3
O=C(Nc1ccc(Cl)cc1)OCc1cc(-c2ccccc2Cl)on1,0%,-4%,-6%,4µM*,11,105
Cc1ccc(S(=O)(=O)Nc2ccc(NC(=O)c3cccnc3)cc2)cc1,-1%,.,.,14µM*,.,.
N#CCSc1nnc(Nc2ccccc2)s1,-7%,28µM*,0%,?,4,20
CCOc1cc(S(=O)(=O)NC2CCCCCC2)ccc1F,7%,25µM*,?,3.2µM*,0,26
NS(=O)(=O)c1ccc(NC(=S)NCc2ccccc2)cc1,3%,20µM*,2%,20µM*,7,-97*
CC(=O)N1N=C(c2ccc(C)o2)CC1c1cccc(F)c1 (centres undefined),1%,.,-6%[46 µM],14µM*,.,.
CC(=O)NCCNc1ccnc(-c2ccccc2C)n1,.,.,4%,?,.,.
O=C(NCc1ccccc1)c1ccc(CS(=O)(=O)Cc2ccccc2F)o1,-2%,.,.,13µM*,.,.
Cc1ccc(CNC(=O)C2CCN(c3nn4cc(-c5ccc(F)cc5)nc4s3)CC2)cc1,.,.,9%[46 µM],.,.,.
O=C(NC(=S)NC(=O)c1ccccc1F)c1ccccc1F,-2%,13µM*,-2%,2µM*,0,9
O=C(NCc1ccccc1)C12CN(Cc3ccccc3)CC1C(c1ccc([N+](=O)[O-])cc1)=NO2 (centres undefined),1%,-5%,-9%,?,1,?
CCc1c(C)sc(NC(=O)C2CCCCC2C(=O)O)c1C(N)=O (centres undefined),7%,4µM*,8%,1.6µM*,-5,-6
COc1ccc(CCNC(=O)Cn2nc(-c3ccc(Cl)cc3)ccc2=O)cc1OC,.,.,-8%[46 µM],.,.,.
CCCN(CCC)C(=O)c1ccc2c(=O)n(Cc3ccco3)c(=S)[nH]c2c1,5%,.,?,25µM*,.,.
COCCSc1ccccc1C(=O)Nc1cc(C)on1,1%,32µM*,4%,?,-2,?
O=C1C2C3C=CC(C2C(=O)N1CN1CCOCC1)C1C2C(=O)N(CN4CCOCC4)C(=O)C2C31 (centres undefined),-5%[7.66 µM],-5%,.,17%[13.5 µM],.,.
O=C1CC2(CCCC2)CC(=O)N1CCNCC1COc2ccccc2O1 (centres undefined),.,.,.,28µM*,.,.
CCS(=O)(=O)N1CC(=O)N(c2cccc(Cl)c2C)C(C)(C(=O)NC2CCCCC2)C1 (centres undefined),.,.,-10%[46 µM],.,.,.
O=C(CSc1nnc(C2CC2)n1Cc1ccccc1)c1ccc(S(=O)(=O)N2CCOCC2)cc1,7%,-22%,1%,11µM*,8[1.84 µM],?
CCN(Cc1cc(Cl)cc(C)c1O)Cc1c(O)ccc2ccccc12,-4%[7.66 µM],-6%,.,-2%[13.5 µM],.,.
CCCCC(=O)Nc1nnc(C)s1,12%,1%,-7%,11%,-5,56
COc1ccccc1-c1cc(C(F)(F)F)nc(S(=O)(=O)CCCC(=O)N2CCOCC2)n1,1%,14µM*,?,-11%,14,24
N#Cc1c(-n2ncnc2-c2ccc(F)cc2)sc2c1CCCCC2,.,.,.,.,-10,.
